A selection: hits, their analogues and other compounds. The true share with any hit is near 1.6%.
KCNQ2 block = blocks the rat KCNQ2 potassium channel | AID 2156 | O88943 | CHO-K1 KCNQ2, FluxOR thallium flux, 20 min; hits give low values | 310,000 tested, 1.1% active | B-score at 10 µM;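 active = fluorescence ratio B-score at most minus 3 library SDs, with starting brightness B-score within 2 library SDs, cut at about -5.5 in these data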
Target sequence (O88943 whole entry, looked up): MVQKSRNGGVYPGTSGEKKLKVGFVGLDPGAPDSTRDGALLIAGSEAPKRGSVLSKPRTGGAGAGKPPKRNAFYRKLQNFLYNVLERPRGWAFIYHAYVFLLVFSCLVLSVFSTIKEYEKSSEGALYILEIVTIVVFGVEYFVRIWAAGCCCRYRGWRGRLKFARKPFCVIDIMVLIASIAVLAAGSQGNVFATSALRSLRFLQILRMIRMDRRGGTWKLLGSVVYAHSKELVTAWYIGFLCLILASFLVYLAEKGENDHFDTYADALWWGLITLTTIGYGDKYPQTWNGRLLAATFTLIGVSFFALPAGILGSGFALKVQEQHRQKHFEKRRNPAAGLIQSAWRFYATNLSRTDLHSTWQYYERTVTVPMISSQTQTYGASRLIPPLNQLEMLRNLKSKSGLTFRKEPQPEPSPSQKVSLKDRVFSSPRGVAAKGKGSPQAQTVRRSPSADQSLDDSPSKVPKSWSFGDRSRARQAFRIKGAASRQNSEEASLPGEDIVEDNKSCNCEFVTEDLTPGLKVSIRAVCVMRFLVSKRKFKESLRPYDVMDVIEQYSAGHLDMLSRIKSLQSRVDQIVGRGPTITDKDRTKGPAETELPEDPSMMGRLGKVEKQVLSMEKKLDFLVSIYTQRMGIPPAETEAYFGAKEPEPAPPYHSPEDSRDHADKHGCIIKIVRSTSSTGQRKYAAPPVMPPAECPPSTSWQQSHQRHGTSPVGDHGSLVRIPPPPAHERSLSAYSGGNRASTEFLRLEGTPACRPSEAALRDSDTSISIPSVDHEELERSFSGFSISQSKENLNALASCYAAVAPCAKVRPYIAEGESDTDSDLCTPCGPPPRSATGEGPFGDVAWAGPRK
KCNQ2 pot = potentiators of rat KCNQ2 potassium channel | AID 2239 | CHO-K1 KCNQ2, FluxOR thallium flux fluorescence; hits give high values | 310,000 tested, 0.54% active | B-score at 10 µM | O88943;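 active = fluorescence ratio B-score at least 3 SD of library B-scores, with initial fluorescence B-score within 3 of them, cut at about 5.3 in these data; same plate scores as AID 2156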;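 note: B-score of peak minus minimum over baseline fluorescence ratio after K+ and Tl+ stimulus; positive B-score means potentiation of KCNQ2 with more thallium influx and brighter signal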
KCNQ2 inh conf = rat KCNQ2 channel inhibition, confirmatory screen; shares compounds with KCNQ2 block; KCNQ2-expressing cells, thallium flux; hits give low values; activity change, negative = inhibition, % at 10 µM; 1,000 tested, 57% active; AID 493025
KCNQ1 spec = selectivity of KCNQ2 inhibitors against human KCNQ1; 1,000 tested, 15% active; activity change, negative = inhibition, % at 10 µM; KCNQ1-expressing cells, FluxOR thallium flux fluorescence; hits give low values; shares compounds with KCNQ2 block;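 active = activity change at least 3 SD of negative controls below their mean in both duplicate wells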;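 note: CHO cells stably transfected with KCNQ1 and depolarized by potassium stimulus; peak minus minimum fluorescence over baseline after thallium addition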
CHO parental ctr = KCNQ2 inhibitor counter-screen hit in parental CHO cells; shares compounds with KCNQ2 block; thallium flux counter-screen; hits give low values; activity change, % at 10 µM; 1,000 tested, 14% active; AID 493029
KCNQ2 patch conf = blocks rat KCNQ2 current in automated patch clamp; shares compounds with KCNQ2 block; KCNQ2-expressing cells; calls only at 10 µM; 550 tested, 49% active
Numbers stand for hits; - = inactive; . = no result shown; + = active, no number. Unless noted, the rule behind the calls is not given here.

SMILES	KCNQ2 block	KCNQ2 pot	KCNQ2 inh conf	KCNQ1 spec	CHO parental ctr	others
COc1cccc(-c2cc(C(=O)NC3CCCC3)c3ccccc3n2)c1	-	.	.	.	.
O=C(Nc1cccnc1)c1cc(-c2ccccc2)on1	-	-	.	.	.
O=C(CCC(=O)Nc1nnc(C2CCCCC2)s1)Nc1ccccc1	-	.	.	.	.
CC(=O)C(Cc1ccccc1)NC(=O)CN(C)Cc1ccccc1Cl (stereo not given)	-8.5	-	-	-	-
CC(C)(C)C1C=C(Sc2ccccc2)C(=O)O1 (stereo not given)	-	-	.	.	.
Cc1ccc(NC(=O)c2ccccc2N(C)S(=O)(=O)c2ccccc2)c(C)c1	-8.4	-	-34%	-	-	KCNQ2 patch conf=+
COc1ccc(N(C)C(=O)c2cc3c(Cl)nc4ccccc4c3s2)cc1	-9.52	-	-39.0%	-40.0%	-37.0%	KCNQ2 patch conf=+
Cc1ccc(S(=O)(=O)N2CCCCCC2)cc1C(=O)NCc1ccccn1	-	-	.	.	.
CCCCNC(=O)[C@H]1C[C@H]1[C@@H](O)[C@H](CO)NC(=O)[C@H](Cc1ccccc1)NC(=O)OC(C)(C)C	-	.	.	.	.
COc1cc2c(cc1NC(=O)C(c1ccccc1)c1ccccc1)CCCC2	-7.1	-	-34%	-	-	KCNQ2 patch conf=+
COc1cc(/C=N/N=C(N)N)ccc1OCc1ccc(Cl)cc1	-9.4	-	-	-	-
CC(NC(=O)COc1ccccc1-c1ccccc1)c1ccccc1 (stereo not given)	-6.9	-	-34%	-30%	-24%	KCNQ2 patch conf=+
NCCCNc1nc(N)c([N+](=O)[O-])c(NC2CCCCC2)n1	-	-	.	.	.
Cc1ccc(OCC(=O)N(Cc2ccccc2)c2ccccn2)cc1	-8.16	-	-	-	-
C/C(=N\Nc1nc2ccccc2[nH]1)c1ccc(C)o1	-	-	.	.	.
Cc1cc(C)n(CC(=O)N/N=C/c2cc([N+](=O)[O-])ccc2O)n1	-	-	.	.	.
Cc1ccc(S(=O)(=O)NCc2cn3c(C)csc3n2)cc1	-	-	.	.	.
COc1ccc(-n2c(=O)c3c4c(sc3n(CC(=O)Nc3cc(C)[nH]n3)c2=O)CCCC4)c(OC)c1	-6.7	-	-	-	-
O=C(OCc1ccccc1)/C(=C/c1cccc(Br)c1)NC(=O)c1ccco1	-9.6	-	-25%	-	-	KCNQ2 patch conf=+
O=C(CCCN1CCC(C(=O)c2ccc(F)cc2)CC1)c1ccc(F)cc1	-	.	.	.	.
Cn1c(=O)n(CC(N)=O)c(=O)c2c1nc(Br)n2Cc1ccccc1	-	-	.	.	.
CCCCN(CC)C(=O)c1ccc(-c2ccccc2)cc1	-6.8	-	-26%	-	-	KCNQ2 patch conf=-
OC[C@@H](O)[C@@H](O[C@H]1O[C@H](CO)[C@@H](O)[C@H](O)[C@H]1O)[C@H](O)[C@@H](O)CO	-	-	.	.	.
C=CCc1cccc(/C=N/NC(=O)CNc2cccc3ccccc23)c1O	-	-	.	.	.
CC1CCN(C(=O)c2cc3nc(-c4ccccc4)cc(-c4ccccc4)n3n2)CC1	-7.84	-	-35.0%	-	-	KCNQ2 patch conf=-
SMILES	KCNQ2 block	KCNQ2 pot	KCNQ2 inh conf	KCNQ1 spec	CHO parental ctr	others
CC(C)(C)c1ccc(CN(Cc2ccco2)Cc2nnnn2C2CCCC2)cc1	-12	-	-24%	-	-	KCNQ2 patch conf=-
Cc1csc(=O)n1CCC(=O)OCC(=O)N(CC(C)C)c1c(N)n(Cc2ccccc2)c(=O)[nH]c1=O	-	-	.	.	.
Cc1cccc(N2CCN(C(=O)C34CC5CC(CC(C5)C3)C4)CC2)c1C	-7.3	-	-20%	-	-	KCNQ2 patch conf=-
C=C(C)Cn1cnc2cc(C)c(C)cc21	-	.	.	.	.
Cc1ccccc1NC(=O)CSc1nc2ccccc2c(=O)n1C	-	-	.	.	.
CSc1nc(-c2cccs2)c(C#N)c(=O)[nH]1	-	-	.	.	.
Cc1cc(C)c(S(=O)(=O)N2CCCC(C(=O)NC3CCCC3)C2)c(C)c1 (stereo not given)	-	-	.	.	.
CC(C)C[C@@H](CO)N1CCN(Cc2cccc(C#N)c2)CCC1=O	-	.	.	.	.
Cc1nc(N2CCCCC2)c2c(C)c(C(=O)Nc3ccc4c(c3)OCCO4)sc2n1	-	-	.	.	.
COc1cccc(NC(=O)NCCc2ccc(Cl)cc2)c1	-	.	.	.	.
Cc1ccc(C2C(C=Nc3c(C)n(C)n(-c4ccccc4)c3=O)=C(c3ccccc3)Oc3ccccc32)cc1 (stereo not given)	-11	-	-24%	-	-	KCNQ2 patch conf=-
CCc1ccc(C(=O)N/N=C/c2ccncc2)s1	-	-	.	.	.
N#C/C(=C\c1ccc(F)c(Br)c1)C(=O)NC1CC1	-	.	.	.	.
Cc1ccc(C(=O)NCC(=O)NNC(=O)CN(C)S(=O)(=O)c2ccc(Cl)cc2)s1	-	.	.	.	.
